# PubChem BioAssay (Tox21)
# Active and inactive are the calls of the source. The call rests on the fitted dose curve; in most records, active means well fitted cell-killing curve with a large enough effect in the repeat runs; inconclusive means weak or mixed curves, or effect the other way; inactive means flat fitted curve, though single readings scatter.
# Assay: qHTS assay to identify small molecule HDAC inhibitors - cell viability counter screen (AID 1259365); further: nearly all actives have a fitted effect of over 50% in size
# Settings: HCT-116 viability, CellTiter-Glo ATP luminescence, 2 h; series mostly up to 92.4 µM
# Excerpt: U.S. Tox21 Program National Center for Advancing Translational Sciences [NCATS] NIH Chemical Genomics Center [NCGC] U.S. Environmental Protection Agency [EPA] National Institutes of Environmental Health Sciences [NIEHS] National Toxicology Program [NTP] U.S. Food and Drug Administration [FDA] Tox21 Assay Overview: Histone deacetylases (HDACs) are a group of epigenetic enzymes that regulate gene expression by histone deacetylation. HDACs are capable of introducing epigenetic modifications and such aberrations contribute to the onset and progression of several human diseases, thus making HDACs a popular therapeutic target. For identifying endogenous class I/II HDAC inhibitors a homogenous, luminogenic HDAC I/II cell based assay was used to measure the relative activity of class I and II HDACs from cells. Wild type HCT-116 cells were used to screen Tox21 compound libraries for identifying class I/II HDAC inhibitors.
# Tox21 Assay Protocol Summary: HCT-116 cells were dispensed at 1,500 per well in 5uL of culture medium into white solid bottom 1536-well plates (Greiner Bio-One, Monroe, NC) using a Multidrop Combi (Thermo Scientific, Waltham, MA) dispenser. The assay plates were incubated at 37 C and 5% CO2 for an overnight, and then 23nL of compounds dissolved in DMSO and positive control were transferred using a Pintool station (Wako, San Diego, CA). The assay plates were incubated at 37C and 5% CO2 for 2hr. After compound treatment, 4uL of CellTiter-Glo reagent (Promega Corporation, Madison, WI) was added to each well of the assay plates using Flying Reagent Dispenser (FRD, Aurora Discovery, San Diego, CA) and incubated the assay plates at room temperature for 30min. The luminescence signal was quantified using a ViewLux plate reader (Perkin Elmer, Shelton, CT).
row,SMILES,outcome
1,CCCCN(CCCC)SN(C)C(=O)Oc1cccc2c1OC(C)(C)C2,inactive
2,[N-]=[N+]=[N-],inactive
3,[O-][Cl+2]([O-])O,inactive
4,COC(=O)NS(=O)(=O)c1ccc(N)cc1,inactive
5,Cn1cc(-c2ccccc2)c(=O)c(-c2cccc(C(F)(F)F)c2)c1,inactive
6,Cc1cccc([N+](=O)[O-])c1,inactive
7,CC(=O)C=C(C)C,inactive
8,C1CN2CCN1CC2,inactive
9,CCOC(=O)c1ccccc1C(=O)OCC,inactive
10,Nc1c(Cl)c(Cl)nc(C(=O)O)c1Cl,inactive
11,O=c1n(Cl)c(=O)n(Cl)c(=O)n1Cl,inactive
12,C1CC2OC2CC1C1CO1 (stereo not given),inactive
13,COCCl,inactive
14,CCOP(=S)(OCC)SCCSCC,inactive
15,O=C(O)c1ccccn1,inactive
16,CCCCCCCCCCCC#N,inactive
17,CCc1cccc(C)c1N(C(=O)CCl)C(C)COC (stereo not given),inactive
18,CCCCCCCCCl,inactive
19,CCCCOC(=O)c1ccccc1C(=O)OCCCC,inactive
20,c1ccc(-c2ccccc2)cc1,inactive

row,SMILES,outcome
1,Cc1ccc(N)cc1N,inactive
2,CC(C)OC(=O)Nc1ccccc1,inactive
3,CCCC1COC(Cn2cncn2)(c2ccc(Cl)cc2Cl)O1 (stereo not given),inactive
4,O=[N+]([O-])c1ccc([As](=O)(O)O)cc1,inactive
5,Oc1ccccc1Cl,inactive
6,CN(C)[C@@H]1C(=O)C(C(N)=O)=C(O)[C@@]2(O)C(=O)C3=C(O)c4c(O)cccc4[C@@](C)(O)[C@H]3C[C@@H]12,inactive
7,CN(C)CCO,inactive
8,CC(Br)C(=O)O (stereo not given),inactive
9,O=S(=O)(c1ccc(Cl)cc1)c1cc(Cl)c(Cl)cc1Cl,inactive
10,CN(C)N=O,inactive
11,CCC[CH2][Sn]([Cl])([Cl])[Cl],inactive
12,ClCc1cccnc1,inactive
13,Clc1cccc(Cl)c1Cl,inactive
14,O=NN1CCCCCCC1,inactive
15,CCN(CC)c1ccccc1,inactive
16,CC(C)C1(C)N=C(c2nc3ccccc3cc2C(=O)O)NC1=O (stereo not given),inactive
17,OC(O)C(Cl)(Cl)Cl,inactive
18,CC(C#N)CCC#N (stereo not given),inactive
19,CCC12COCN1COC2,inactive
20,C=CC(N)=O,inactive
